Measurements taken from PubChem BioAssay AID1220 (Sanford-Burnham Center for Chemical Genomics, 2008).
Hit rate of the full screen: of about 190,000 compounds, about 1,300 (0.68%) were called active. The sample as a whole holds a higher share of actives than the screen did. A number with no mark means an inactive call. Cut-off read from the data, not from the text of the source: active = inhibition above about 50%; inactive = the rest.

What follows are molecules tested against Mannose-6-phosphate isomerase (Homo sapiens) (UniProt P34949) (assay: human PMI inhibitors, high substrate, primary screen, biochemical, fluorescence intensity, high mannose 6-phosphate (AID 1220)). Settings: recombinant PMI enzyme, coupled fluorescence intensity; at 20 µM; active compounds read high.
Mannose-6-phosphate isomerase (Homo sapiens), sequence (P34949 whole entry, looked up): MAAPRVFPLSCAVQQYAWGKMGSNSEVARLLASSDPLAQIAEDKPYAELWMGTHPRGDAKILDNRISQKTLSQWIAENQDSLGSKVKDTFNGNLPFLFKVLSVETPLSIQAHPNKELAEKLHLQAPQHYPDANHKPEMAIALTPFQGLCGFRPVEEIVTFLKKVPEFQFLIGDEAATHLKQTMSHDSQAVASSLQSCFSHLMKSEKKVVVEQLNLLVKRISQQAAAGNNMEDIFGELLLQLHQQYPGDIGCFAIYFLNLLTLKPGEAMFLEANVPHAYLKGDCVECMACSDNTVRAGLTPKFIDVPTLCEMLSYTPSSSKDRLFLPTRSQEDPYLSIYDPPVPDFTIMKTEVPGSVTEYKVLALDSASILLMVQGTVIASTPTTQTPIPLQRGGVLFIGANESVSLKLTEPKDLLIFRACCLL

Structure (SMILES)	inhibition
Cc1cccc(/C=N/NC(=O)C(C)Nc2cccc3ccccc23)n1 (stereo not given)	-72.3%
COc1ccc(-c2nnc(SC)o2)c(OC)c1	2%
C/C(=N/OCc1ccc(Br)cc1)c1ccccn1	1.2%
CN(CC(=O)N1CCCc2c1c(=O)oc1ccc(O)cc21)Cc1ccccc1	3.3%
Cc1nc2ccc(C(C(F)(F)F)(C(F)(F)F)C(F)(F)F)cc2[nH]1	14.4%
Cc1ccc2cc(C=O)c(Cl)nc2c1	39.8%
CCn1c2ccccc2c2cc(NC(=O)CCCN3C(=O)CCC3=O)ccc21	-9.6%
CC(CCn1cccn1)NC(=O)c1cc(COc2ccc(F)cc2F)on1 (stereo not given)	7.7%
COc1cc2c(cc1OC)C1=C(C#N)CN(C3CCCCC3)CN1CC2	32.8%
Cc1ccc(/C=N/NC(=O)c2nnn(-c3nonc3N)c2CSc2ccc(Cl)cc2)cc1	-7%
O=C(c1ccccc1)c1coc2c1C(=O)c1ccccc1C2=O	30.7%
COc1cc(C2C(C(C)=O)=C(O)C(=O)N2CCc2c[nH]c3ccccc23)ccc1O (stereo not given)	21.6%
CCCS(=O)(=O)C(=C(Nc1ccccc1)Nc1ccccc1)S(=O)(=O)CCC	-4.7%
Cc1cc2cc(C=O)c(Cl)nc2cc1C	58.2% (active)
Cc1ccc2c(Cl)cc(Cl)c(OCC(=O)O)c2n1	9.9%
CCC(C)C(NC(=O)c1ccc(Cl)cc1Cl)C(=O)O (stereo not given)	1.7%
CO/N=C/CC(=O)c1cnc(-c2ccccc2)s1	57.6% (active)
O=C(Nc1ccc2oc(Cc3ccc(Cl)cc3)nc2c1)c1cccnc1	7.7%
COc1ccc(NC(=O)c2ccco2)cc1N	58.3% (active)
CC(=O)OCCNc1cc(Sc2nc3ccccc3[nH]2)c2nonc2c1[N+](=O)[O-]	26.1%
CCCn1c(C)cc(C)c(C#N)c1=O	-3.4%
CC1(C)CC(=O)C2=C(C1)N(c1ccc(F)cc1)C(N)=C(C#N)C2c1cccs1 (stereo not given)	28.6%
O=C1C=C(Nc2ccc(Cl)cc2)CC(c2ccco2)C1 (stereo not given)	5.8%
CCN1CCN(CCOCCOc2ccccc2-c2ccccc2)CC1	-4.3%
CCN1CCN(c2cc(C)c3cc(NC(=S)NCCCN4CCc5ccccc5C4)ccc3n2)CC1	27.2%

Structure (SMILES)	inhibition
CC(/C=N\Nc1nnc2c(n1)[nH]c1c(C)cccc12)=C\c1ccco1	7%
N#Cc1ccc(NC(=O)CN2C(=O)NC(Cc3ccccc3)C2=O)cc1 (stereo not given)	3.6%
COc1ccc(/C=C/C(=O)NC(=S)N2CCN(C)CC2)cc1	-10.4%
CCCCCn1c(N)c(C#N)c2nc3ccccc3nc21	42.7%
COc1cccc(OC)c1C(=O)Nc1ccc(NC(=O)c2ccco2)cc1	3.3%
Clc1ccc(-c2ccc(/C=N/Nc3cc(N4CCOCC4)nc(N4CCOCC4)n3)o2)cc1	54.5% (active)
O=c1c2c(nc3n1CCCCC3)-c1ccccc1CC21CCCCC1	1.4%
C=CCc1cc(/C=C2/NC(=S)NC2=O)cc(OC)c1O	15.3%
Cc1cc(C)nc(/N=C2\NC(=O)CC(C(=O)O)N2c2ccc(F)c(Cl)c2)n1 (stereo not given)	-5.5%
CCN1C(=O)c2cccc3c(S(=O)(=O)NCc4ccco4)ccc1c23	63% (active)
C=CCc1cccc(/C=N/NC(=O)CNc2ccccc2)c1O	-4.5%
COC(=O)c1ccc(CC(=O)c2ccc(O)cc2O)o1	-59.1%
Oc1c(C(c2ccccn2)N2CCCCC2)cc(Cl)c2cccnc12 (stereo not given)	32.5%
CCc1ccc(C2C(C#N)=C(N)N(N(C)C)C3=C2C(=O)CCC3)s1 (stereo not given)	59.7% (active)
O=c1c2c(nc3nc(NCc4ccccc4Cl)[nH]n13)CCC2	-5.2%
COCCNC(=S)Nc1cccc2cnccc12	48%
CN1CCc2c(sc3c2C(=O)NC(c2ccccc2)N3)C1 (stereo not given)	33%
CN1CCN(c2ccc(Cl)cc2NC(=O)CCN2C(=O)c3ccccc3C2=O)CC1	-10.2%
O=C(Cc1ccccc1)N/N=C/c1cccs1	4.5%
COc1cc(/C=C(/C#N)c2nc3ccccc3c(=O)[nH]2)ccc1O	13.6%
Cc1ccc(-c2nc3c(c(=O)c4ccccc4n3C)c(=O)n2-c2ccccc2)cc1	0.4%
COc1ccc(S(=O)(=O)N2CCCCC2)cc1NC(=S)Nc1cccc(Cl)c1C	7.7%
Cc1cc(C)nc(NS(=O)(=O)c2ccc(Br)cc2)n1	-3.5%
COc1ccccc1NCCC(=O)OCC(=O)Nc1ccc(Cl)cn1	50.3% (active)
CCOC(=O)C1=C(C)Nc2ncnn2C1c1ccccc1F (stereo not given)	-19.1%

Structure (SMILES)	inhibition
CC(=O)Nc1cc(Cl)ccc1OS(=O)(=O)c1ccc(C)cc1	6.5%
CC(C)c1cc(Nc2cccc(O)c2)cc(C(C)C)c1O	53.6% (active)
CC(=O)Oc1c(C)cc(O)c2ccccc12	19.2%
Cc1ccc(NC(=S)/C(=C(\[O-])c2ccc(Cl)s2)[n+]2cccc(CO)c2)cc1C	10.4%
COc1ccc(CN2CCCC(CNC(=O)c3ccc(F)cc3)C2)c(F)c1 (stereo not given)	-6%
O=C(NCc1ccco1)c1ccc(CN2CCOCC2)cc1	-9.5%
Cc1ccc(S(=O)(=O)NNC(=O)c2sccc2-n2cccc2)cc1	-2.5%
COC(=O)c1ccc(-c2sc3nc(N4CCOCC4)c4c(c3c2N)CCCC4)o1	20.1%
CCN(CC)c1ccc(/C=N/NC(=S)NCc2ccccc2)c(O)c1	1.2%
Oc1ccc(Br)cc1/C=N/Nc1nc(N2CCCCC2)nc(N2CCOCC2)n1	20%
CCOC(=O)c1c(-c2ccc(C)o2)csc1NC(=O)COC(=O)c1cccs1	16.6%
C/C(CCc1ccco1)=N\NC(=O)CNc1cccc2ccccc12	56% (active)
CC(NC(=O)COC(=O)Cc1ccccc1[N+](=O)[O-])c1ccccc1 (stereo not given)	51.3% (active)
COc1ccc2c(c1)CCc1cnc(N)nc1-2	60% (active)
COc1cccc2c(=O)c(C/C=C(/C)Cl)c(C)[nH]c12	4.6%
Nc1nc(SCC(=O)NCCO)nc2sc3c(c12)CCCC3	5.1%
CCOc1ccc(S(=O)(=O)N(CC(=O)NC2CCCCC2C)Cc2ccco2)cc1 (stereo not given)	3.3%
Cc1ccc(-c2nc(CN(CC3CCC3)CC3CCCO3)c(C)o2)s1 (stereo not given)	5.6%
CCN(CC)c1ncnc2sc(C(=O)N3CCN(c4ccccc4)CC3)c(C)c12	6.5%
O=[N+]([O-])c1cccnc1NCc1cccs1	3.1%
CCCC(=O)NC(c1ccc(OC)c(OC)c1)c1c(O)ccc2ccccc12 (stereo not given)	23.2%
COc1ccc(Cl)cc1CSc1n[nH]c(C)n1	8.9%
O=c1c2ccccc2nc(-c2ccccc2Cl)n1O	-7.6%
CCN1CCN(C(=O)Nc2ccc(OC)cc2OC)CC1	34.3%
Oc1ccc(C=Nc2ccc(N3CCOCC3)cc2)c(O)c1	13.7%

Structure (SMILES)	inhibition
Cn1c(NC(=O)C2CCCO2)cc(=O)n(C)c1=O (stereo not given)	42.3%
CCCCCCCCCCCCCCCC[n+]1cccc2ccccc21	-9.4%
O=S(=O)(c1ccc2c(c1)oc1ccccc12)N1CCOCC1	3.7%
COC(=O)c1ccccc1NC(=O)CSc1nc(-c2ccco2)cc(C(F)(F)F)n1	12.4%
CC(=O)c1c(C)nc(-c2ccccc2)nc1N	-1.3%
CC1(c2ccccc2)CC2CC(c3ccccc3)N1O2 (stereo not given)	-7.9%
COc1ccc(S(=O)(=O)N2CCOC2CNC(=O)C(=O)NCCc2ccc(OC)c(OC)c2)cc1 (stereo not given)	-0.2%
COc1ccc(-c2[nH]ncc2CNCC(C)(C)N2CCOCC2)cc1F	8.1%
CSc1nc2c(cc1C#N)CCCCC2	-0.4%
Cc1ccc(NC(=O)c2ccco2)c(NC(=O)C2CCCO2)c1 (stereo not given)	11.8%
COc1ccc2c(c1)CC/C(=C/c1cc(OC)c(OC)c(OC)c1)C2=O	52.2% (active)
Clc1ccc(-c2ccc(C=Nc3ccc(N4CCOCC4)cc3)o2)cc1	24.7%
CCCCNC(=O)c1onc(CSc2cc(C)cc(C)c2)c1C(=O)O	-4%
Cc1ccc(NC(=O)C(=O)NCCN2CCN(C(=S)Nc3ccccc3)CC2)cc1	-0.2%
COc1cc(CN2CCC(C(=O)NC3CCCC3)CC2)cc(Br)c1O	14.6%
Cc1nc([N+](=O)[O-])nn1C12CC3CC(CC(Cl)(C3)C1)C2	-2.6%
COC(=O)CN(C)C(=O)CC1C(=O)NCCN1CC(C)(C)C (stereo not given)	56.5% (active)
CC(=O)Nc1ccc(N(C(=O)CNC(=O)c2ccco2)C(C(=O)NCc2ccco2)c2ccccc2F)cc1 (stereo not given)	60.4% (active)
Nc1cc(Cl)ccc1Oc1ccccc1	-2.5%
Cc1ccc(N/C=C2\CCCCC2=O)c(C)c1	-0.6%
Cc1cccc(N=Cc2cc(Br)cc(Cl)c2O)c1	57.8% (active)
O=C(N/N=C/c1cc(Br)c(Br)o1)C(O)c1ccccc1 (stereo not given)	5.2%
Cc1ccc(Nc2ncnc3sc(C)c(C)c23)cc1	12.1%
COCCn1c(Br)nc2c1c(=O)n(C)c(=O)n2C	0.3%
CCC1Sc2ccccc2N(CC(=O)NCc2ccc3c(c2)OCO3)C1=O (stereo not given)	-3.8%
